Measured values from PubChem BioAssay (Tox21).
Activity calls are given as the source filed them. Where a call stands in place of a potency, no number is given. Calls follow the shape of the full dose curve.

Test system: not listed separately
Assay: qHTS assay to identify small molecule antagonists of the estrogen receptor alpha (ER-alpha) signaling pathway - cell viability counter screen (AID 743074);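 also: HEK293 cells carrying ER-alpha-UAS-bla reporter stimulated with 17beta-estradiol; nearly all actives have a fitted effect of over 45% in size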
Settings: ERalpha-bla HEK293 viability, CellTiter-Glo luminescence, 18 h; series mostly up to 69.4 µM

Compound	Potency
O=C(O)C[C@H](NC(=O)OCc1ccccc1)C(=O)O	inactive
CCCCCCCC/C=C\CCCCCCCCCCCC(=O)O	inactive
c1ccc2sc(SN(C3CCCCC3)C3CCCCC3)nc2c1	inactive
Nc1nnc(-c2ccc([N+](=O)[O-])o2)o1	inactive
O=C1CCCCCCCCCCOCCCCO1	inactive
CCCCCC[C@@H](O)C/C=C\CCCCCCCC(=O)O	inactive
CCC(C)COC(=O)CC(C)C (stereo not given)	inactive
CCC(=O)OC	inactive
O=C1c2ccccc2C(=O)C1(O)O	inactive
FC(F)(F)c1ccccc1Cl	inactive
Oc1ccc(Cl)c2cccnc12	inactive
N#CCCN(CCO)CCO	inactive
COc1ccccc1N1CCN(CC(O)COc2cccc3ccccc23)CC1 (stereo not given)	inactive
CCOc1ccc(Cc2nccc3cc(OCC)c(OCC)cc23)cc1OCC	inactive
Cc1cccc(O)c1N	inactive
C=C(C)[C@@H]1CCC2=CCC[C@@H](C)[C@]2(C)C1	inactive

Compound	Potency
O=C1c2ccccc2C(=O)C1c1ccc(Br)cc1	inactive
O=C1c2ccccc2C(=O)c2c(O)c(O)cc(O)c21	inactive
O=C(O)c1ccc(OCCCOc2ccc(C(=O)O)cc2)cc1	inactive
COC(=O)CS	inactive
Cc1ccccc1S	inactive
CCCCCC#CC(=O)OC	inactive
CC(C)=CC(=O)C=C(C)C	inactive
C/C=C\C/C=C/CCCCCCCCOC(C)=O	inactive
CCCCCCCCC(CCCCCC)C(=O)O (stereo not given)	inactive
O=C1Cc2ccccc2N1c1c(Cl)cccc1Cl	inactive
CC(C)C(O)(c1ccc(OC(F)(F)F)cc1)c1cncnc1 (stereo not given)	inactive
O=[N+]([O-])c1ccc(Nc2ccc(Nc3ccccc3)c(S(=O)(=O)O)c2)c([N+](=O)[O-])c1	inactive
CC(=O)[C@H]1[C@H](C#N)C[C@H]2[C@@H]3CC=C4C[C@@H](O)CC[C@]4(C)[C@H]3CC[C@@]21C	inactive
CCOC(=O)c1ccc(I)cc1	inactive
CCCC(C(=O)OCCN(CC)CC)(c1ccccc1)c1ccccc1	inactive
CCCCCCCCOc1ccc(C(=O)O)cc1	inactive

Target: Estrogen receptor (Homo sapiens) (UniProt P03372)
Assay: qHTS assay to identify small molecule agonists of the estrogen receptor alpha (ER-alpha) signaling pathway (AID 743075);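 also: HEK293 GripTite cells with ER-alpha and UAS-driven beta-lactamase reporter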; also: potency is read from the fitted curve at half-maximal effect
Settings: HEK293 ER-alpha-UAS-bla, beta-lactamase FRET ratio, 18 h; series mostly up to 70.1 µM

Estrogen receptor (Homo sapiens), sequence (P03372 whole entry, looked up): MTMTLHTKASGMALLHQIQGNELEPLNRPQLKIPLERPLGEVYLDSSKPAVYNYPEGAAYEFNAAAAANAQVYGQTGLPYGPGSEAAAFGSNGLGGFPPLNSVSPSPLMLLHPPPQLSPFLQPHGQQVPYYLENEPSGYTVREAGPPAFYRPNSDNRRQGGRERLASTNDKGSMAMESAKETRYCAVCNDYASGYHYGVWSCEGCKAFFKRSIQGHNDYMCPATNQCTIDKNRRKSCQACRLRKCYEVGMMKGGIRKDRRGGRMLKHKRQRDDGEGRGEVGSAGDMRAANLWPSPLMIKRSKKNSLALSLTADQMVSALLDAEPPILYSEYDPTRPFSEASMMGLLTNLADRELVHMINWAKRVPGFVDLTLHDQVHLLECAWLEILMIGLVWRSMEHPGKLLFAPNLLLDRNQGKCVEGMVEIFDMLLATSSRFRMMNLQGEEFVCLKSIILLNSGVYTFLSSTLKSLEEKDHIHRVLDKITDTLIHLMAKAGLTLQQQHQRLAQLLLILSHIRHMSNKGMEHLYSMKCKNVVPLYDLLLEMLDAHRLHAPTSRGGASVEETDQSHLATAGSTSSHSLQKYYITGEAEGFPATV

Compound	Potency
O=C(O)C[C@H](NC(=O)OCc1ccccc1)C(=O)O	inactive
CCCCCCCC/C=C\CCCCCCCCCCCC(=O)O	inactive
c1ccc2sc(SN(C3CCCCC3)C3CCCCC3)nc2c1	inactive
Nc1nnc(-c2ccc([N+](=O)[O-])o2)o1	inactive
CCC(C)COC(=O)CC(C)C (stereo not given)	inactive
CCC(=O)OC	inactive
Cc1ccc(Cl)c(Nc2ccccc2C(=O)O)c1Cl	inactive
O=C1c2ccccc2C(=O)C1(O)O	inactive
FC(F)(F)c1ccccc1Cl	inactive
Oc1ccc(Cl)c2cccnc12	inactive
N#CCCN(CCO)CCO	inactive
CCOc1ccc(Cc2nccc3cc(OCC)c(OCC)cc23)cc1OCC	inactive
C=C(C)[C@@H]1CCC2=CCC[C@@H](C)[C@]2(C)C1	inactive
O=C1c2ccccc2C(=O)C1c1ccc(Br)cc1	inactive
O=C1c2ccccc2C(=O)c2c(O)c(O)cc(O)c21	inactive
COC(=O)CS	inactive
Cc1ccccc1S	inactive
CCCCCC#CC(=O)OC	inactive
CC(C)=CC(=O)C=C(C)C	inactive
C/C=C\C/C=C/CCCCCCCCOC(C)=O	inactive
O=C1Cc2ccccc2N1c1c(Cl)cccc1Cl	43.6 µM [inconclusive] (active)
CC(=O)[C@H]1[C@H](C#N)C[C@H]2[C@@H]3CC=C4C[C@@H](O)CC[C@]4(C)[C@H]3CC[C@@]21C	inactive
Oc1c(I)cc(I)c2cccnc12	inactive
CCOC(=O)c1ccc(I)cc1	inactive
O=C(CCc1ccc(O)cc1)c1c(O)cc(O)cc1O	14.1 µM [inconclusive] (active)
COc1ccccc1Oc1c(NS(=O)(=O)c2ccc(C(C)(C)C)cc2)nc(-c2ncccn2)nc1OCCO	inactive
CCCC(C(=O)OCCN(CC)CC)(c1ccccc1)c1ccccc1	inactive
Oc1cccc(Nc2ccccc2)c1	57.6 µM [activator] (active)
